# Unmarked numbers belong to inactive results. The call rests on the fitted dose curve; in most records, active means well fitted activation curve with a large enough effect; inconclusive means small, poorly fitted or top-dose-only effect; inactive means no such curve, though single readings can be large or run the other way.
# Target: Cytochrome P450 3A4 (Homo sapiens) (UniProt P08684)
# Test: qHTS Assay for Activators of Cytochrome P450 3A4 (AID 885); further: nearly all actives have a fitted effect of over 65% in size
# Conditions: recombinant CYP3A4, Luciferin-PPXE luminescence, 60 min; series mostly up to 57.1 µM; activity change, positive = activation: at the top concentration
# Description: NIH Molecular Libraries Screening Centers Network [MLSCN]
# NIH Chemical Genomics Center [NCGC]
# The P450 gene superfamily is involved in the metabolism and clearance of xenobiotics. This assay used human CYP3A4 to measure the dealkylation of luciferin-6' phenylpiperazinylyl (Luciferin-PPXE; […]) to luciferin. The luciferin is then measured by luminescence after the addition of a luciferase detection reagent. Luciferin-PPXE concentration in the assay was equal to its KM for CYP3A4. Inhibitors and some substrates limit the production of luciferin, and decrease measured luminescence; activators increase the production of luciferin and luminescence.
# NCGC Assay Protocol Summary:
# Two uL of enzyme and substrate mix (final concentrations: 20nM CYP3A4, 25uM Luciferin-PPXE, 200mM KPO4) were dispensed into a white, solid bottom 1536-well microtiter plate. 23nL of compound was transferred by a pin tool. The plate was incubated at RT for 10 min. Two uL of an NADPH regeneration solution (Promega supplied reagent) was dispensed and the reaction was allowed to continue for 60 min at RT. Then the reaction was stopped by reconstituted luciferin detection buffer. After another 20 min of incubation the plate was read on the ViewLux (Perkin Elmer) at 60 sec exposure and 2x2 binning. This protocol was carried out with Promega-Glo reagents and further information can be found at http://www.promega.com/tbs/tb325/tb325.pdf. Data were normalized to the to AC100 inhibition (57 uM ketoconazole).
# Keywords: P450, CYP2D6, Luciferase, MLSMR, MLSCN, NIH Roadmap, qHTS, NCGC
# Sequence of Cytochrome P450 3A4 (Homo sapiens) (P08684 whole entry, looked up): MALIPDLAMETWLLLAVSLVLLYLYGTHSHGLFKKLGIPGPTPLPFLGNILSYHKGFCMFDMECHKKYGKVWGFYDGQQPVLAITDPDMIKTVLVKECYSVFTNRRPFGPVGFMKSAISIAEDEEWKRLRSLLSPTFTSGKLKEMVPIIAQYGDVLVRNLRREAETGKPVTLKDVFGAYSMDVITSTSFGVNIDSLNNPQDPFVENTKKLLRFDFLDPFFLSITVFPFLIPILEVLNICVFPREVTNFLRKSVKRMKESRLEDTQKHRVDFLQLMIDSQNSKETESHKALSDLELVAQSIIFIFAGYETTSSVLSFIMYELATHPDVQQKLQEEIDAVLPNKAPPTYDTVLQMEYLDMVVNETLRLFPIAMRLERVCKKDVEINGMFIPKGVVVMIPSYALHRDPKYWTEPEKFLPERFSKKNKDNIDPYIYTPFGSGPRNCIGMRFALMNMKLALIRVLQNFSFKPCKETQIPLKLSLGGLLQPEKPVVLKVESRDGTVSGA
row,SMILES,"activity change, positive = activation"
1,COCCNC(=O)[C@H](C)[C@H]1C[C@]1(C)[C@H](NC(=O)OCc1ccccc1)c1ccccc1,-96.9%
2,COc1ccc(COC(=O)N/N=C2/C[C@@H](O)[C@@H](O)[C@@H]3[C@@H]4C(=O)N(C(C)(C)C)C(=O)[C@H]4CC[C@H]23)cc1,-30.7% [at 11.4 µM]
3,O=C(OCC1OC(OC(=O)c2cc(O)c(O)c(OC(=O)c3cc(O)c(O)c(O)c3)c2)[C@@H](OC(=O)c2cc(O)c(O)c(OC(=O)c3cc(O)c(O)c(O)c3)c2)C(OC(=O)c2cc(O)c(O)c(OC(=O)c3cc(O)c(O)c(O)c3)c2)C1OC(=O)c1cc(O)c(O)c(OC(=O)c2cc(O)c(O)c(O)c2)c1)c1cc(O)c(O)c(OC(=O)c2cc(O)c(O)c(O)c2)c1 (stereo not given in full),-106%
4,CC1(C)OC(C(O)(c2ccccc2)c2ccccc2)C(C(O)(c2ccccc2)c2ccccc2)O1 (stereo not given),-63.1% [at 11.4 µM]
5,COC(=O)NC(/C=C/c1ccccc1)[C@]1(C(C)=O)CCCC1=O (stereo not given in full),-41.6% [at 11.4 µM]
6,C#CCCCO/N=C1/C[C@@H](O)[C@@H](O)[C@@H]2[C@H]3C(=O)N(c4ccc(F)cc4F)C(=O)[C@@H]3CC[C@H]12,-60.2% [at 11.4 µM]
7,COc1ccc2c(=O)c(-c3ccccc3)coc2c1,-39.7%
8,CCC1=C(OC(=O)N(CC)CC)N2C(=O)OC(=NCC(=O)OC)[C@]2(C)[C@H]2C1=CC[C@H]1C(=O)N(CC)C(=O)[C@H]12,-79.2%
9,C/C=C/OC(=O)NC(c1ccccc1)[C@]1(C(C)=O)CCOC1=O (stereo not given in full),-81.2% [at 11.4 µM]
10,COC(=O)c1ccc(C23CC4(C2)[C@H](CN(Cc2cccnc2)[C@@H]4c2ccccc2)C3c2ccc(C(F)(F)F)cc2)cc1 (stereo not given in full),-79.7%
11,CCC(=O)[C@]12O[C@@]3(C4C(=O)OCCC41)N(CC)C(C)=C(C(=O)OC)C(c1ccccc1)N3C2=O (stereo not given in full),-34.2% [at 11.4 µM]
12,COC(=O)NC(/C(C(=O)OC)=C(\C)NCc1ccccc1)c1ccc2ccccc2c1 (stereo not given),-55.9% [at 11.4 µM]
13,Cc1cc(O)cc(=O)o1,-32.2%
14,CO[C@@H]1COC(=O)CCC[C@@H](C)[C@H](OC)COC(=O)[C@H](Cc2ccccc2)NC(=O)C/C=C\[C@H]1C,-87.8% [at 11.4 µM]
15,CCCCCCN(C(=O)CCCCCN1C(=O)NC(c2ccc(-c3ccccc3)cc2)C(C(=O)OCc2ccccc2)=C1C)C(C(=O)NCCCC)c1ccc(O)cc1 (stereo not given),-67.4%
16,C[C@]1(C(=O)NCCCNc2ncc(C(F)(F)F)cc2Cl)C=C[C@@H](Cc2ccccc2)N1C(=O)c1ccccc1,-75.3%
17,O=C(O)c1sccc1S(=O)(=O)Nc1ccc(Cl)cc1,-30.3%
18,CCC1=C(OC(=O)N(CC)CC)N2C(=O)OC(=NCC3CC3)[C@]2(C)[C@H]2C1=CC[C@H]1C(=O)N(CC(=O)OC)C(=O)[C@H]12,-87.2%
19,C/C(CCN1CCCCc2nc(C)c(C)cc21)=N\OC[C@@H](O)COCc1ccco1,-64.3% [at 11.4 µM]
20,COC(=O)[C@@H]1C[C@@]2(O)[C@@H](O)[C@@H](O)[C@@H](O)C[C@H]2N1Cc1ccc(C(C)(C)C)cc1,-60.5%

row,SMILES,"activity change, positive = activation"
1,CCCCCCN(C(=O)CCCCCN1C(=O)NC(C2CC2)C(C(=O)OCc2ccccc2)=C1C)C(C(=O)NCCCC)c1ccc(OCC(=O)OC)c(C(=O)OC)c1 (stereo not given),-110%
2,CO[C@@H]1COC(=O)[C@H]2CCCN2C(=O)[C@@H](C)COC(=O)[C@H](COCc2ccccc2)NC(=O)C/C=C\[C@H]1C,-38.2% [at 11.4 µM]
3,CC(C)=CCC/C(C)=C/CO/N=C1/C[C@@H](O)[C@@H](O)[C@@H]2[C@@H]3C(=O)N(Cc4ccc5c(c4)OCO5)C(=O)[C@H]3CC[C@H]12,-115% [at 11.4 µM]
4,CCOC(=O)OCC1C=C[C@H](c2cc(-c3ccccc3)ccc2O)C(c2ccc(C(C)=O)cc2)O1 (stereo not given in full),-86.1% [at 11.4 µM]
5,CCCNC(=O)OC[C@@H]1O[C@H](CCO/N=C\[C@@H](C)[C@H](OCc2ccccc2)C(C)C)C=C[C@@H]1Oc1ccc(OC)cc1,-83.7% [at 11.4 µM]
6,COc1ccc(-c2coc3ccc(OC4OC(COC(C)=O)C(OC(C)=O)C(OC(C)=O)C4OC(C)=O)cc3c2=O)cc1 (stereo not given),-57.5%
7,COC(=O)c1cccc(C23CC4(C2)[C@H](CN(C)[C@@H]4c2ccccc2)C3c2ccccc2)c1 (stereo not given in full),-85.4%
8,N#Cc1ccc(C23CC4(C2)[C@H](CN(CC2CCCCC2)[C@@H]4c2ccccc2)C3c2ccc(C(F)(F)F)cc2)cc1 (stereo not given in full),-55.3%
9,C[C@H](CO)NC(=O)[C@H](C)[C@H]1C[C@]1(C)[C@H](NC(=O)OCc1ccccc1)c1ccccc1,-107%
10,COc1cccc([C@@H]2Oc3ccc(Br)cc3C(=O)[C@H]2O)c1,-74.4% [at 11.4 µM]
11,CCC1=C2CC[C@H]3C(=O)N(C)C(=O)[C@H]3[C@H]2[C@@]2(Cc3ccccc3)C(=NCCOC)OC(=O)N2C1=O,-88.3%
12,CCCCC#CC1C=CC(Oc2ccc(OC)cc2)C(CO)O1 (stereo not given),-94.2% [at 11.4 µM]
13,C=CCc1cccc(C2C(C)CCC3C(=O)N4C(Cc5c([nH]c6ccccc56)C4c4cc(OC)c(OC)c(OC)c4)C(=O)N32)c1 (stereo not given),-74.3% [at 11.4 µM]
14,CNC1=C(Cl)C(=O)c2ccncc2C1=O,-123%
15,CCC1=C2CC[C@H]3C(=O)NC(=O)[C@H]3[C@H]2[C@@]2(Cc3ccccc3)C(=NCC(=O)OC)OC(=O)N2C1=O,-56.7%
16,COc1cc(OC)c2c(c1)OC(c1ccccc1)CC2=O (stereo not given),-91.7%
17,COc1ccc(-c2ccccc2C2NC(C(=O)O)CCC2C)cc1 (stereo not given),-42% [at 11.4 µM]
18,CC(=O)N1CC=CC1(CC(C)C)C(=O)NCCc1c[nH]c2ccccc12 (stereo not given),-89.4%
19,CC1=C(C(=O)OCc2ccccc2)C(c2ccc(C3CCCCC3)cc2)NC(=O)N1CCCCCC(=O)O (stereo not given),-52.8%
20,C[C@H](CO)NC(=O)[C@H](C)[C@@H]1C[C@@]1(C)[C@@H](NC(=O)OCc1ccccc1)c1ccccc1,-86.6%

# From PubChem BioAssay (NCATS)
